# ALR inh: human ALR oxidase inhibition via reduced H2O2. P55789. purified ALR, DTT oxidation, H2O2 HRP-luminol luminescence. inhibition, % (test concentration not listed). 290,000 tested, 3.8% active. AID 485317;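 active means mean replicate inhibition above about 79%, with every replicate also reaching it, limit read from the data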
# A3A deaminase: inhibitors of human APOBEC3A DNA deaminase. 330,000 tested, 0.41% active. P31941. recombinant A3A, FAM/TAMRA ssDNA deamination fluorescence. inhibition, % at 20 µM;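 active means at least 40% inhibition at 20 µM here, with at most 30% in a related deaminase screen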;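 further: plate controls were A3A with DMSO for no effect and wells lacking A3A enzyme for full effect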
# A3G deaminase: inhibitors of human APOBEC3G DNA deaminase; recombinant A3G, ssDNA deamination FAM/TAMRA fluorescence; inhibition, % at 20 µM; 330,000 tested, 0.28% active; Q9HC16; AID 493012;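 active means inhibition of at least 40% at 20 µM, with no more than 30% in the related APOBEC3A deaminase screen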;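 further: plate controls were DMSO wells with A3G for no effect and wells lacking A3G enzyme for full effect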
# Target sequence (Q9HC16 whole entry, looked up): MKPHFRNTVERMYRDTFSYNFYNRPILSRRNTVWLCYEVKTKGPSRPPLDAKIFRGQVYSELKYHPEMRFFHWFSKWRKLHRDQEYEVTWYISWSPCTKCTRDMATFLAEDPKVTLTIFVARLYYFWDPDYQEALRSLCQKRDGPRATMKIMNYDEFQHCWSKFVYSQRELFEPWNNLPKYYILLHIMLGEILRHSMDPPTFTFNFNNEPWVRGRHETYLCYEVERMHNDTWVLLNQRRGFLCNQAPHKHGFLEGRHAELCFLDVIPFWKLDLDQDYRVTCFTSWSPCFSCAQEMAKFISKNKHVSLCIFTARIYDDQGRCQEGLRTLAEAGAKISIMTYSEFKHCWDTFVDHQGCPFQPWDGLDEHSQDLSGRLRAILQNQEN
# PHOSPHO1 block: blocks human PHOSPHO1 phosphatase activity; inhibition, % at 13.3 µM; Q8TCT1; recombinant PHOSPHO1, absorbance phosphatase assay; AID 1565; 290,000 tested, 1.1% active; in the data active means inhibition above about 60%
# Target sequence (Q8TCT1 whole entry, looked up): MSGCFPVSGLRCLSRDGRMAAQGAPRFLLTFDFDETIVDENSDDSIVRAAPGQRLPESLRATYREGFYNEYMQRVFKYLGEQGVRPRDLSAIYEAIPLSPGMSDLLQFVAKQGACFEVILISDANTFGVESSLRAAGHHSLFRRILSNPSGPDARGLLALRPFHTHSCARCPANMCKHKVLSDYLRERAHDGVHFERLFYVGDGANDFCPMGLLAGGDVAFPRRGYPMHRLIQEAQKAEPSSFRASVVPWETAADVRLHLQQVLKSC
# aDG glyco up: increases alpha dystroglycan glycosylation; Pro5-aDG cells, alpha-DG glycosylation AlphaScreen (IIH6); 0% Pro5, 100% B10-LARGE cell signal; activation, % at 10 µM; 360,000 tested, 0.22% active; AID 624168;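 active means activation of at least 8% versus controls, or a plate z-score of at least 8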;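 further: Pro5 are CHO cells carrying HIG-tagged alpha-DG that lacks glycosylation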
# rCAG binder: molecules binding r(CAG) RNA repeats | r(CAG) RNA repeat, TO-PRO-1 dye displacement fluorescence | 370,000 tested, 1.3% active | inhibition, % at 3 µM;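 active means inhibition above the plate cutoff, the mean of all test compounds on that plate plus 3 SD, cut at about 35% in these data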;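 further: 0% = DMSO alone and 100% = 100 µM mitoxantrone as full dye displacement; higher means more dye released from RNA so lower well fluorescence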
# APOBEC3A confirm: confirmation of human APOBEC3A DNA deaminase inhibitors | recombinant A3A, ssDNA deaminase UDG fluorescence assay | AID 493151 | inhibition, % at 20 µM | 1,400 tested, 63% active | shares compounds with A3A deaminase;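 active means inhibition reaching a set limit, 80% of the first screen's cutoff, at 20 µM in any replicate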;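 further: plate controls were DMSO wells with A3A for no effect and wells lacking A3A enzyme for full effect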
# UDG A3A counter: UDG inhibition in APOBEC3A counter-screen; shares compounds with A3A deaminase; UDG counterscreen, FAM/TAMRA uracil oligo fluorescence; AID 504714; inhibition, % at 20 µM; 1,000 tested, under 10 active; call rule not given here
# Numbers without * were called inactive; . = no result shown. A selection: hits, their analogues and other compounds. The true share with any hit is near 5.4%.
SMILES,ALR inh,A3A deaminase,A3G deaminase,PHOSPHO1 block,aDG glyco up,rCAG binder,APOBEC3A confirm,UDG A3A counter
C[n+]1ccc(/C=C/c2cccs2)cc1,-8.1,52.4*,21.1,74.5*,0.0,-3.5,54.3*,.
C[n+]1ccccc1/C=C1\Sc2ccccc2N1CCO,69.6,98.3*,22.4,29.0,0.0,-1.1,92.4*,-2.9
O=C1N=C(N2CCOCC2)S/C1=C/c1cccs1,-9.5,70.7*,-1.3,22.9,0.1,2.0,-1.5,-2.5
CC(=O)Oc1ccc(/C=N/NC(=O)C2CCCN2S(=O)(=O)c2ccc(Cl)cc2)cc1 (configuration not stated),100.3*,61.4*,15.6,73.1*,-0.2,-1.3,71.0*,-3.7
Cc1ccc(C(OCC(C)(C)C[N+](C)(C)C)c2ccccc2)cc1 (configuration not stated),.,65.4*,25.8,-5.3,-0.5,-5.9,76.3*,-0.5
CC(Oc1ccc(Br)cc1)C(=O)Nc1cc(Cl)ccc1N1CCN(C)CC1 (configuration not stated),-7.9,58.1*,9.4,.,0.4,-6.5,54.4*,-1.9
CC1CN(c2nc3ccccc3nc2SCC(=O)N2CCN(S(=O)(=O)c3ccc(F)cc3)CC2)CC(C)O1 (configuration not stated),.,.,.,.,.,11.3,.,.
C[n+]1cnc(-c2ccccc2)cc1-c1ccccc1,-7.8,45.0*,28.7,-14.6,-0.2,-0.6,62.3*,-0.4
CC(C)COC(=O)N1CC(O)CC1C(=O)Nc1ccc2c(c1)OCO2 (configuration not stated),.,53.5*,23.1,.,-0.1,2.5,80.9*,-0.6
O=C(O)[C@@H]1C[C@@H](O)CN1,.,.,.,.,.,2.9,.,.
CCOC(=O)C(=O)Nc1ccccc1C(N)=O,-9.2,-0.4,3.1,-8.6,0.1,-0.9,.,.
COc1ccc2oc(C(=O)OCC(=O)Nc3ccc(NC(C)=O)cc3)c(C)c2c1,0.0,46.6*,2.2,.,-0.3,5.2,0.3,.
CCC(Sc1nnnn1C)C(=O)Nc1ccc(C(C)=O)cc1 (configuration not stated),3.8,40.4*,17.8,-13.2,-0.6,0.0,28.6,.
COc1ccc(N2CCN(CCCNC(=O)COc3ccc(F)cc3)CC2)cc1,.,.,.,.,.,-0.1,.,.
CCOC(=O)C1=C(C)N=C2SCCC(=O)N2C1c1cc(Br)ccc1OC (configuration not stated),0.6,40.4*,-4.5,.,0.1,1.5,-6.6,-1.2
Cn1c(CCC(=O)Nc2cc(S(C)(=O)=O)ccc2Cl)nc2cc(S(=O)(=O)N3CCOCC3)ccc21,-7.3,73.8*,26.1,.,-0.1,2.5,76.2*,2.7
Fc1ccccc1-c1n[nH]c(=S)n1C1CC1,67.0,-4.0,33.2,-13.0,0.0,0.1,.,.
Cc1ccc(C2c3c(n[nH]c3C(C)C)C(=O)N2c2ccccc2)cc1 (configuration not stated),.,.,.,.,.,1.7,.,.
Cc1cccc(C(=O)Nc2c(-c3ccc(C(F)(F)F)cc3)nc3ncccn23)c1,.,.,.,.,.,4.2,.,.
O=S(=O)(c1ccc(Cl)s1)N1CCC(c2cn3ccccc3n2)CC1,.,.,.,.,.,8.0,.,.
Cc1ccc(NC(=O)COC(=O)CSC(=S)N2CCOCC2)cc1C,.,-2.1,-7.9,15.0,-0.2,-4.2,.,.
CCCCCNC(=O)CSC1=N/C(=C\c2ccc(Cl)c(Cl)c2)C(=O)N1CC,-5.0,2.5,1.3,13.9,-0.1,5.3,.,.
CC1(C(=O)NS(=O)(=O)c2cccc(F)c2)CCN1C(=O)Cc1cccc2ccccc12 (configuration not stated),.,.,.,.,0.0,15.5,.,.
Nn1c(SCC(=O)N2c3ccccc3Sc3ccc(Cl)cc32)nnc1-c1cc(-c2ccc(F)cc2)n[nH]1,.,.,.,.,.,19.3,.,.
Nc1cccc(-c2nc3ccccc3[nH]2)c1,-113.2,0.1,-6.7,6.7,0.0,-1.0,.,.
SMILES,ALR inh,A3A deaminase,A3G deaminase,PHOSPHO1 block,aDG glyco up,rCAG binder,APOBEC3A confirm,UDG A3A counter
C=CCN(CC#Cc1ccc(OC)cc1)CC=C,.,.,.,.,.,-3.1,.,.
CCCCCCC(=O)NC1CCCCN(Cc2cccc(Cl)c2)C1=O (configuration not stated),.,.,.,.,.,-3.0,.,.
Nc1nc2ncccc2cc1C(=O)c1c[nH]c2ccccc12,.,.,.,.,.,4.1,.,.
Cc1cc(N/N=C/c2ccc(O)cc2)nc(NS(=O)(=O)c2ccccc2)n1,3.7,48.7*,16.4,5.7,0.0,4.7,39.0*,-2.6
COc1cc(NC(=O)c2noc3c2CCC3)c(OC)cc1Cl,-5.1,48.5*,21.4,12.4,-0.2,10.7,55.0*,1.1
CCN1C(=O)[C@@H]2Cc3c([nH]c4ccccc34)C(c3cc(OC)c(OC)c(OC)c3)N2C1=S (some centres not stated),-16.9,59.0*,-9.6,.,0.1,0.7,-8.3,-5.6
COc1cccc(CNC(=O)c2cccc(S(=O)(=O)N3CCN(C)CC3)c2)c1,-5.8,67.6*,12.4,23.8,0.5,-3.4,49.5*,0.7
COC(=O)[C@]12C[C@H](CC(=O)N3CCCCC3)C(=O)N(Cc3ccc4c(c3)OCO4)C1=C[C@H](C(C)(C)C)O[C@@H]2C,.,.,.,.,.,0.7,.,.
CCn1c(/C=C/N(C)c2ccccc2)[n+](CC)c2ccc(Cl)cc21,-2.7,41.7*,18.7,17.6,0.0,2.1,64.3*,-2.2
Cc1cccc(N2CCN(C(=O)CCS(=O)(=O)c3ccc(Br)cc3)CC2C)c1 (configuration not stated),71.7,44.7*,17.6,-12.4,0.0,-3.7,28.8,.
COC(=O)c1ccc(NC(=O)C2CCN(C(=O)Nc3ccccc3)CC2)cc1,-0.6,59.2*,12.8,.,0.2,4.7,26.2,.
N#Cc1cccc(NC(=O)Cn2c3[n+](c4ccc(C(F)(F)F)cc42)CCCCC3)c1,-13.3,41.7*,28.3,-9.0,-0.3,11.8,59.8*,-2.6
O=C1/C(=C/c2ccco2)SC(=S)N1C1CCS(=O)(=O)C1 (configuration not stated),-4.8,47.1*,18.3,-67.2,-0.3,18.6,51.6*,.
CN(c1ccccc1)S(=O)(=O)c1ccc(C(=O)Nc2nnc(C3CC3)o2)cc1,-19.0,-4.9,-4.9,21.4,0.1,0.2,.,.
COC(=O)[C@]12CCCCC=C1N(Cc1ccc(OC)cc1)C(=O)[C@@H]2CC(=O)N1CCCCC1,.,.,.,.,.,0.7,.,.
O=C(O)c1cc([N+](=O)[O-])ccc1C(=O)Nc1cccc([N+](=O)[O-])c1,.,-3.3,-7.7,.,-0.1,-1.9,.,.
CCCC1OC(c2cc3c(cc2Cl)OCO3)OCC1CC (configuration not stated),.,.,.,.,-0.2,-1.6,.,.
CCCc1nc2ccccc2c(C(=O)N(CC)CC(=O)NCc2cccs2)c1CC,.,50.5*,5.2,.,-0.4,-1.6,2.1,.
